# Laboratory results reported in PMC7862700, “An all-to-all approach to the identification of sequence-specific readers for epigenetic DNA modifications on cytosine”.
# What was measured:
# Assay in all cases: DAPPL (digital affinity profiling via proximity ligation, sequencing); 10 mM Tris-HCl pH 7.5, 50 mM NaCl, 1 mM DTT, 4% glycerol, room temperature, 30 min; GST-TFs on glutathione beads, 16-mer random dsDNA library, 0.1% formaldehyde crosslink after washing; high values mean tight binding
# [1] = target: T1, FLI1 (Homo sapiens, UniProt Q01543 1-452); settings: protein: recombinant; tags: N-terminal GST; dsDNA, one strand shown
# T1 sequence: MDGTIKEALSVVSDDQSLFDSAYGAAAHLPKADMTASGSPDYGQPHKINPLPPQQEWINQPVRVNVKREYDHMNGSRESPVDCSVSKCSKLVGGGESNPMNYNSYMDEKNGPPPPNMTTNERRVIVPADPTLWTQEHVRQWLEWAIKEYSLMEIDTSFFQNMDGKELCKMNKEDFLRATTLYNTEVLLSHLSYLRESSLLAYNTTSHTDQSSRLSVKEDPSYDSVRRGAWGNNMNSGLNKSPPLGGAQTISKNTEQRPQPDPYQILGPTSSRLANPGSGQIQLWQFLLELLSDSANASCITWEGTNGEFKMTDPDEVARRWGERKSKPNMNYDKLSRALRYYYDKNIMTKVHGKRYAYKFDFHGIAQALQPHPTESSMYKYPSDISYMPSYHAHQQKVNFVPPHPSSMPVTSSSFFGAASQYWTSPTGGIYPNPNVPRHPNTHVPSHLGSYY
# Procedure, shortened: (§1)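 Binding signal is defined as a hexamer's read frequency for one factor over its frequency for the tag-only sample. To obtain reads, GST-fused human transcription factors were expressed in yeast, captured on glutathione beads, barcoded with DNA and pooled with that sample. Pools met 200 nmole of a 16-mer random double-stranded DNA library in Tris/NaCl/DTT/glycerol buffer for 30 min at room temperature before washing, 0.1% formaldehyde crosslinking, proximity ligation (BsaI/T4 ligase, 1 h, 37 °C), PCR and Illumina NextSeq500 sequencing.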
# [2] = target: T2, ELK1 (Homo sapiens, UniProt P19419 1-428); settings: protein: recombinant; tags: N-terminal GST; dsDNA, one strand shown
# T2 sequence: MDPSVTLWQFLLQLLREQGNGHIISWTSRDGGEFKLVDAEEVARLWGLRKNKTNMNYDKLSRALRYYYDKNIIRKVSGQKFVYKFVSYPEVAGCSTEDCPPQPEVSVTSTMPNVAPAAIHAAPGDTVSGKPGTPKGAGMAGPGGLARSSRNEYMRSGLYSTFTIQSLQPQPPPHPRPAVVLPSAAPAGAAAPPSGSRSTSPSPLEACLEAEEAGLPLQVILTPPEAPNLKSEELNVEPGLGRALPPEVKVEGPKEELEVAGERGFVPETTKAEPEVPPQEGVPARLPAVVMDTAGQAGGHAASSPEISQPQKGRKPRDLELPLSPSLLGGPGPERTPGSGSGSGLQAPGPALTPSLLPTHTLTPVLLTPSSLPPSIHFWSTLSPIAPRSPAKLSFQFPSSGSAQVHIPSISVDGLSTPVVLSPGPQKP
# Procedure, shortened: as §1
# [3] = target: T3, GABPA (Homo sapiens, UniProt Q06546 1-454); settings: protein: recombinant; tags: N-terminal GST; dsDNA, one strand shown
# T3 sequence: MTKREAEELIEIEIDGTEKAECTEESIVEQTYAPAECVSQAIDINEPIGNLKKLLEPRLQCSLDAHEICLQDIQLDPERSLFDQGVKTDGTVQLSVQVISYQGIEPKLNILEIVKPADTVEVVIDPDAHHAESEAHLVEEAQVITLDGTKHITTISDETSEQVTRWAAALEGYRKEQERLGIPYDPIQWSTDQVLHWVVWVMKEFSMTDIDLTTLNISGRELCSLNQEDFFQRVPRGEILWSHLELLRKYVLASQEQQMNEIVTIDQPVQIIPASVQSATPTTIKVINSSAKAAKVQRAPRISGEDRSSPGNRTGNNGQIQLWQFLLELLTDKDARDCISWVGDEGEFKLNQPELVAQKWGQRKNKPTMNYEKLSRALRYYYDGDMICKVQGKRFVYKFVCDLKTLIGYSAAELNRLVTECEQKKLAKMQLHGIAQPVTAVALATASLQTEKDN
# Procedure, shortened: as §1
# [4] = target: T4, ERG (Homo sapiens, UniProt P11308 1-479); settings: protein: recombinant; tags: N-terminal GST; dsDNA, one strand shown
# T4 sequence: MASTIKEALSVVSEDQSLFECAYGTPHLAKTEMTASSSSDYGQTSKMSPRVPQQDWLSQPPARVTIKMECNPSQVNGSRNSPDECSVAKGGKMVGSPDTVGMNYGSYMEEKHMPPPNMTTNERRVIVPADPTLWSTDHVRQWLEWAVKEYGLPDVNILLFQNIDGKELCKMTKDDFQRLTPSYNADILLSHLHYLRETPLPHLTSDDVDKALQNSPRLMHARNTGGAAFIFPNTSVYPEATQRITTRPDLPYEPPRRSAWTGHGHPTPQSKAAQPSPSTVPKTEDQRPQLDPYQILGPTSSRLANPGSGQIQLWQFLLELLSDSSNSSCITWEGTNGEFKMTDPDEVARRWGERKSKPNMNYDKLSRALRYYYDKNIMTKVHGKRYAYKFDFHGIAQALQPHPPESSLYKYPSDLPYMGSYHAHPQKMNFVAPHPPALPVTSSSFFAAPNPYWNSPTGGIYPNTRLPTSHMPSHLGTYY
# Procedure, shortened: as §1
# [5] = target: ELF1 (Homo sapiens, UniProt P32519 1-619); settings: protein: recombinant; tags: N-terminal GST; dsDNA, one strand shown
# Sequence of ELF1 (P32519 whole entry): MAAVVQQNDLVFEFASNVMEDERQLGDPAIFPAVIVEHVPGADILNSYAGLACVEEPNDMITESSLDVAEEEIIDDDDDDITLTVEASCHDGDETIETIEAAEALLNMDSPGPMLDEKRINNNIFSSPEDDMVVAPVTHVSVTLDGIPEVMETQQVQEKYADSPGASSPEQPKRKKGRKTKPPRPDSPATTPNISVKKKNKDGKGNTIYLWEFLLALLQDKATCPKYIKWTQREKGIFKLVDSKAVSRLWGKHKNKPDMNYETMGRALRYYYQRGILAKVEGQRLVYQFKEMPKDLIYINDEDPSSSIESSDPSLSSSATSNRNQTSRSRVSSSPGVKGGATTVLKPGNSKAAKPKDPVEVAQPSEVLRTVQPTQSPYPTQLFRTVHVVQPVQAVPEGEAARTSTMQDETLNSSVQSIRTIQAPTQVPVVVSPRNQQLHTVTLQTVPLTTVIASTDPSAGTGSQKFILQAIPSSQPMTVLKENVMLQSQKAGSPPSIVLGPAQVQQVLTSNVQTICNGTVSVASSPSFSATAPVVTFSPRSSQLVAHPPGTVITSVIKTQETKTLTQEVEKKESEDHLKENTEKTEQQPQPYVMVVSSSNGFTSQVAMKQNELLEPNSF
# Procedure, shortened: as §1
# [6] = target: T5, EHF (Homo sapiens, UniProt Q9NZC4 1-300); settings: protein: recombinant; tags: N-terminal GST; dsDNA, one strand shown
# T5 sequence: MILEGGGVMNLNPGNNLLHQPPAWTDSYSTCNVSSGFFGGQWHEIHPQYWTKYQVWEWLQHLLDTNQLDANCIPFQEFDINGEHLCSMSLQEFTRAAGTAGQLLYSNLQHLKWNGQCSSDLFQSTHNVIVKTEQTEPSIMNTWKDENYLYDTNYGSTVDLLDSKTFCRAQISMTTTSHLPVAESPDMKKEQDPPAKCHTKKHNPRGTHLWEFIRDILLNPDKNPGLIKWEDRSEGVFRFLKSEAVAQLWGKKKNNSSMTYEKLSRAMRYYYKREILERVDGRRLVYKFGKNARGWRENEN
# Procedure, shortened: as §1
# [7] = target: SPI1 (Homo sapiens, UniProt P17947 1-270); settings: protein: recombinant; tags: N-terminal GST; dsDNA, one strand shown
# Procedure, shortened: as §1
# [8] = target: SPIB (Homo sapiens, UniProt Q01892 1-262); settings: protein: recombinant; tags: N-terminal GST; dsDNA, one strand shown
# Sequence of SPIB (Q01892 whole entry): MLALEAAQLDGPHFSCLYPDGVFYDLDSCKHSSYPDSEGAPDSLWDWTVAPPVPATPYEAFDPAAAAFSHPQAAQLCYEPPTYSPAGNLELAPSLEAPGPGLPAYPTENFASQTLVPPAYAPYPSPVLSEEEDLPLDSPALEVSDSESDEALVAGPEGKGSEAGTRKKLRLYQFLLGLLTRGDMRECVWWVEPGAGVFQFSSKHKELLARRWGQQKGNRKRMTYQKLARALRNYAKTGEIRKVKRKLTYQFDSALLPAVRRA
# Procedure, shortened: as §1
# [9] = target: T6, ELK3 (Homo sapiens, UniProt P41970 1-407); settings: protein: recombinant; tags: N-terminal GST; dsDNA, one strand shown
# T6 sequence: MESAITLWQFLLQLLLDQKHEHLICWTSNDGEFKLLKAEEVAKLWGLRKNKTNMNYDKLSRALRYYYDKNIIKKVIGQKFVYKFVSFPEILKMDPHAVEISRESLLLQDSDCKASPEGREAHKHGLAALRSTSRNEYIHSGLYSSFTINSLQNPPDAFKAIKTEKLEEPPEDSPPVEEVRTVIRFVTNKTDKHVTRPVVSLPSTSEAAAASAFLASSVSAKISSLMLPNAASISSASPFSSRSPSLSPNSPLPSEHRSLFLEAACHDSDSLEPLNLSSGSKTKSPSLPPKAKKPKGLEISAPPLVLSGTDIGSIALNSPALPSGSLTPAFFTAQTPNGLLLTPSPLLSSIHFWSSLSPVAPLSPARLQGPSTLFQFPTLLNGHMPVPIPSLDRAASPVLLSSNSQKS
# Procedure, shortened: as §1
# [10] = target: T7, FEV (Homo sapiens, UniProt Q99581 1-238); settings: protein: recombinant; tags: N-terminal GST; dsDNA, one strand shown
# T7 sequence: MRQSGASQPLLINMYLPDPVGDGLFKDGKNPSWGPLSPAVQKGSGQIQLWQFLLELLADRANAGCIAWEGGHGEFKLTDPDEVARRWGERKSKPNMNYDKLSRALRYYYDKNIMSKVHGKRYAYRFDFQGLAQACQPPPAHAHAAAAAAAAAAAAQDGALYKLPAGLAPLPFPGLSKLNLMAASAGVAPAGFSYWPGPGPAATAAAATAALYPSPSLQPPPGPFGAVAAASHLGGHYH
# Procedure, shortened: as §1
# [11] = target: ETV5 (Homo sapiens, UniProt P41161 1-510); settings: protein: recombinant; tags: N-terminal GST; dsDNA, one strand shown
# Sequence of ETV5 (P41161 whole entry): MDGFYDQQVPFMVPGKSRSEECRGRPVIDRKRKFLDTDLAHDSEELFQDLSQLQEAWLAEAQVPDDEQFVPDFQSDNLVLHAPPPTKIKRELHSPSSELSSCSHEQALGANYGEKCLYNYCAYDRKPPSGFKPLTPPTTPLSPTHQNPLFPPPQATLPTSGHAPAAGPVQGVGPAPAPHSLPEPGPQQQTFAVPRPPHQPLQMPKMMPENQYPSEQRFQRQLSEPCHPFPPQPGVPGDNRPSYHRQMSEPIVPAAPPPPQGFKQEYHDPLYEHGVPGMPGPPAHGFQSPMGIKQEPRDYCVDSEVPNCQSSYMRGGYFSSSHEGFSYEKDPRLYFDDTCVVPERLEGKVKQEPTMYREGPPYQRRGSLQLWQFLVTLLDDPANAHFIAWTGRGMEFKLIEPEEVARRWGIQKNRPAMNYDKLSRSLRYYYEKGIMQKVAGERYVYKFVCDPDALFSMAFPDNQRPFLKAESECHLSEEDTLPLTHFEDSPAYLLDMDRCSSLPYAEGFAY
# Procedure, shortened: as §1
# [12] = target: HSF1 (Homo sapiens, UniProt Q00613 1-529); settings: protein: recombinant; tags: N-terminal GST; chain copies: 3; dsDNA, one strand shown
# Sequence of HSF1 (Q00613 whole entry): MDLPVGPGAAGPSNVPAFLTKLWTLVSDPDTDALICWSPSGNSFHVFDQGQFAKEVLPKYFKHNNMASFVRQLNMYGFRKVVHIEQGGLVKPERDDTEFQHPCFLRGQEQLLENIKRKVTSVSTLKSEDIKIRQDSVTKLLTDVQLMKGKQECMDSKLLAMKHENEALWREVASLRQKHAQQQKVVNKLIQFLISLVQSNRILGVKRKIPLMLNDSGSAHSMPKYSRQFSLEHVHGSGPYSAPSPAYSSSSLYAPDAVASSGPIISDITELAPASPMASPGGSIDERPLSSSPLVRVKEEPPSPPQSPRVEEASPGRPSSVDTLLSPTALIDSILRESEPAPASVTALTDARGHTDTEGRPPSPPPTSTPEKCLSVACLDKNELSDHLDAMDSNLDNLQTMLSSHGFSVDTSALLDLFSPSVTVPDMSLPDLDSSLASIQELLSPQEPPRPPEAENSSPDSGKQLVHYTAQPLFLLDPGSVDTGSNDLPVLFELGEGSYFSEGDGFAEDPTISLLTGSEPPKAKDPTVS
# Procedure, shortened: as §1
# [13] = target: T8, SPIC (Homo sapiens, UniProt Q8N5J4 1-248); settings: protein: recombinant; tags: N-terminal GST; dsDNA, one strand shown
# T8 sequence: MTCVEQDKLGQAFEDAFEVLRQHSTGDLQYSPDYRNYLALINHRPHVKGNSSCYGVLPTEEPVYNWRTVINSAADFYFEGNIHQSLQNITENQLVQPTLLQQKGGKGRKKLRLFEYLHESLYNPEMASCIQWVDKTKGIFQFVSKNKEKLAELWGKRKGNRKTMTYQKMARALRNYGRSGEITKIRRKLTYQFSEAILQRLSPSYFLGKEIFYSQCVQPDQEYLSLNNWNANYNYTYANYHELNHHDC
# Procedure, shortened: as §1
# [14] = target: ELF4 (Homo sapiens, UniProt Q99607 1-663); settings: protein: recombinant; tags: N-terminal GST; dsDNA, one strand shown
# Sequence of ELF4 (Q99607 whole entry): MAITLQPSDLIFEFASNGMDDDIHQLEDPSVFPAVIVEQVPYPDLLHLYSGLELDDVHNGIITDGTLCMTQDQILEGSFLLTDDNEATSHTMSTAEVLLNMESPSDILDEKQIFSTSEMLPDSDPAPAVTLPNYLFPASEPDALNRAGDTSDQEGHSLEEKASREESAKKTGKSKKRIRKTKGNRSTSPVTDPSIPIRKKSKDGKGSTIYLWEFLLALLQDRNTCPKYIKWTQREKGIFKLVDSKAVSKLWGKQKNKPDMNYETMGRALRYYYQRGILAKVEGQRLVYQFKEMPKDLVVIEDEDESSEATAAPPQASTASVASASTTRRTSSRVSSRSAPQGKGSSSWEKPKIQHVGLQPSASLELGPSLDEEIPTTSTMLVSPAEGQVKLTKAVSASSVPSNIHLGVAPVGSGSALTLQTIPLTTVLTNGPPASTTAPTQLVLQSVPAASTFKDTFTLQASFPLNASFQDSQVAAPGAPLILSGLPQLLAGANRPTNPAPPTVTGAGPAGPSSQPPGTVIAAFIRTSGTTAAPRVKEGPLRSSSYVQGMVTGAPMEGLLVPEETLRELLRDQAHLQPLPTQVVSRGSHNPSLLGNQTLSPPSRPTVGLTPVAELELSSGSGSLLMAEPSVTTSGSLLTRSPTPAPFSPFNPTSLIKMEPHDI
# Procedure, shortened: as §1
# [15] = target: T9, ELK4 (Homo sapiens, UniProt P28324-2 1-405); settings: protein: recombinant; tags: N-terminal GST; dsDNA, one strand shown
# T9 sequence: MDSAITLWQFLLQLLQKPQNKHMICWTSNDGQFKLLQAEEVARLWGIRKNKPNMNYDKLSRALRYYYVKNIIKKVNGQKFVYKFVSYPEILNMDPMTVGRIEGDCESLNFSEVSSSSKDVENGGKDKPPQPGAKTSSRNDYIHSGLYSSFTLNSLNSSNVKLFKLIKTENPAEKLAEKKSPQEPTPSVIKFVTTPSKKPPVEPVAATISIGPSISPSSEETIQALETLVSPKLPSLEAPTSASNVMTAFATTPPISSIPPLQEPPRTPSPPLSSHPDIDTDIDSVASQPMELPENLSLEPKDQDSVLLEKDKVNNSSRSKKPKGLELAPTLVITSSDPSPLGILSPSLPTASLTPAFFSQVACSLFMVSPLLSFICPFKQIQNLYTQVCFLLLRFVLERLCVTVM
# Procedure, shortened: as §1
# [16] = target: T10, ELF3 (Homo sapiens, UniProt P78545 1-371); settings: protein: recombinant; tags: N-terminal GST; dsDNA, one strand shown
# T10 sequence: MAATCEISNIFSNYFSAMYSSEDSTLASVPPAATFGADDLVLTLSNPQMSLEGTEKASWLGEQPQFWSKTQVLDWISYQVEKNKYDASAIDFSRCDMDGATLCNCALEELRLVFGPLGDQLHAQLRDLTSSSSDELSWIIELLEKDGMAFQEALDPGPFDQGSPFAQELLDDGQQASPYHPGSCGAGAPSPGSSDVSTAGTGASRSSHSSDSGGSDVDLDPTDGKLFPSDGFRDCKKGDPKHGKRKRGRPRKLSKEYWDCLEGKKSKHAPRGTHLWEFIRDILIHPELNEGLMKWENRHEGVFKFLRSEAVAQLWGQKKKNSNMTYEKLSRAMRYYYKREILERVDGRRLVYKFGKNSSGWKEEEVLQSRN
# Procedure, shortened: as §1
# [17] = target: CRX (Homo sapiens, UniProt O43186 1-299); settings: protein: recombinant; tags: N-terminal GST; dsDNA, one strand shown
# Sequence of CRX (O43186 whole entry): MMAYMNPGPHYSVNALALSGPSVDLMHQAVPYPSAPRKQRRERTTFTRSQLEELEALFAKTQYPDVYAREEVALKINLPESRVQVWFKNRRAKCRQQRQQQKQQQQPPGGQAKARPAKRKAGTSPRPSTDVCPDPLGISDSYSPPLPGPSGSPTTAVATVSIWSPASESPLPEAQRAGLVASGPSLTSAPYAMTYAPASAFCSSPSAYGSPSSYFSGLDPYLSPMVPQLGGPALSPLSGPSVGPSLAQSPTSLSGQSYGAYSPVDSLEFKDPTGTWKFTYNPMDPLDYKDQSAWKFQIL
# Procedure, shortened: as §1
# [18] = target: ETV1 (Homo sapiens, UniProt P50549 1-477); settings: protein: recombinant; tags: N-terminal GST; dsDNA, one strand shown
# Sequence of ETV1 (P50549 whole entry): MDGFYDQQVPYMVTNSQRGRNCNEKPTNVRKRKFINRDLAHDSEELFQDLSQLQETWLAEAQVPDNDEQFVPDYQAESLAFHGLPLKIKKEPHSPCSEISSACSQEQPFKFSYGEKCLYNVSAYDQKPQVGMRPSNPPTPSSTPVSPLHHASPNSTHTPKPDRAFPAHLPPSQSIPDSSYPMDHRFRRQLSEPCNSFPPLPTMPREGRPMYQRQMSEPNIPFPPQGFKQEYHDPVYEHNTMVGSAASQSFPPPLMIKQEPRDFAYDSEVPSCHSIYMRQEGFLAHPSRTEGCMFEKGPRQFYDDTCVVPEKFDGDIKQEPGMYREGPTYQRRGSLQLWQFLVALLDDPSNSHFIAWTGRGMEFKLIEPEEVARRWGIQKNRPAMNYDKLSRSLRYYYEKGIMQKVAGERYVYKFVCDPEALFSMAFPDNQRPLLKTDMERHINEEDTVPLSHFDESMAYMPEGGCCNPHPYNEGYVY
# Procedure, shortened: as §1
Sequence,binding signal [1],binding signal [2],binding signal [3],binding signal [4],binding signal [5],binding signal [6],binding signal [7],binding signal [8],binding signal [9],binding signal [10],binding signal [11],binding signal [12],binding signal [13],binding signal [14],binding signal [15],binding signal [16],binding signal [17],binding signal [18]
ACTAAG,"1.04 fold enrichment (6-mer frequency, TF over GST control)","1.08 fold enrichment (6-mer frequency, TF over GST control)","1.11 fold enrichment (6-mer frequency, TF over GST control)","1.02 fold enrichment (6-mer frequency, TF over GST control)","1.04 fold enrichment (6-mer frequency, TF over GST control)","1.15 fold enrichment (6-mer frequency, TF over GST control)","1.12 fold enrichment (6-mer frequency, TF over GST control)","1.14 fold enrichment (6-mer frequency, TF over GST control)","1.07 fold enrichment (6-mer frequency, TF over GST control)","1.02 fold enrichment (6-mer frequency, TF over GST control)","1.04 fold enrichment (6-mer frequency, TF over GST control)","1.32 fold enrichment (6-mer frequency, TF over GST control)","1.19 fold enrichment (6-mer frequency, TF over GST control)","1.1 fold enrichment (6-mer frequency, TF over GST control)","1.02 fold enrichment (6-mer frequency, TF over GST control)","1.11 fold enrichment (6-mer frequency, TF over GST control)","1.76 fold enrichment (6-mer frequency, TF over GST control)","1.15 fold enrichment (6-mer frequency, TF over GST control)"
AAAGTT,"1.07 fold enrichment (6-mer frequency, TF over GST control)","1.05 fold enrichment (6-mer frequency, TF over GST control)","1.13 fold enrichment (6-mer frequency, TF over GST control)","1.02 fold enrichment (6-mer frequency, TF over GST control)","1.08 fold enrichment (6-mer frequency, TF over GST control)","1.1 fold enrichment (6-mer frequency, TF over GST control)","1.07 fold enrichment (6-mer frequency, TF over GST control)","1.16 fold enrichment (6-mer frequency, TF over GST control)","1.17 fold enrichment (6-mer frequency, TF over GST control)","1.01 fold enrichment (6-mer frequency, TF over GST control)","1.16 fold enrichment (6-mer frequency, TF over GST control)","1.43 fold enrichment (6-mer frequency, TF over GST control)","1.03 fold enrichment (6-mer frequency, TF over GST control)","1.14 fold enrichment (6-mer frequency, TF over GST control)","1.19 fold enrichment (6-mer frequency, TF over GST control)","1.1 fold enrichment (6-mer frequency, TF over GST control)","1.22 fold enrichment (6-mer frequency, TF over GST control)","1.07 fold enrichment (6-mer frequency, TF over GST control)"
